Assay results taken from PubChem BioAssay (NCI).
Compounds without any hit were thinned out: in the full panel of roughly 83,000, 20% have a hit.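 Negative percent growth values reflect cell death: -40 means 40% of the cells present at the start died, and -100 means all died.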 A number with no mark means an inactive call. Activity calls are given as the source filed them. How the source made its calls: active means growth percent below 10; inactive means the rest.

Experiments:
Experiment in all cases: NCI-60 one-dose screen, 48 h (100 = growth as untreated, 0 = no growth, -100 = all killed)
Conditions in all cases: 10 µM unless noted
[1] = system: NCI-H23 lung
[2] = system: NCI-H226 lung
[3] = system: NCI-H322M lung
[4] = system: HOP-62 NSCLC
[5] = system: NCI-H460 lung
[6] = system: HOP-92 NSCLC
[7] = system: NCI-H522 lung
[8] = system: A549/ATCC NSCLC
[9] = system: 786-0 renal
[10] = system: COLO 205 colon

Structure (SMILES) | growth [1] | growth [2] | growth [3] | growth [4] | growth [5] | growth [6] | growth [7] | growth [8] | growth [9] | growth [10]
COc1cccc(NC(=O)c2sc3nc(C)c(C(=O)c4ccccc4)cc3c2N)c1 | 101% | 93.9% | 84.3% | 89.7% | 61.2% | 86.9% | 92.5% | 35.1% | 89% | 107%
CCN1C(=O)N(CC)C2C1NN=c1s/c(=C\c3ccccc3)c(=O)n12 (stereo not given) | 25.6% | 59.1% | 42.6% | 38.2% | 4.35% (active) | 27.3% | -8.72% (active) | 7.65% (active) | 25.1% | -2.49% (active)
CCCCCCCCCCCCCCCCCCOc1ccccc1CC(=O)OCC[N+]1(C)CCCCC1 | 29.8% | 28.1% | 84.6% | 70% | 62.2% | -9.25% (active) | 33.3% | 42.2% | 31.2% | 55.6%
Clc1ccc2c(NCCCn3cnc4c(N5CCCC5)nc(Cl)nc43)ccnc2c1 | 98.7% | 102% | 92.7% | 91.5% | 107% | 107% | 91.5% | 96.5% | 96.4% | 88.2%
CN(CCNc1ccc(C(=N)N)cc1)c1ccc(C(=N)N)cc1 | 81.3% | 52.7% | 71% | 112% | 47.9% | 62.7% | 87.6% | 41.9% | 102% | 135%
N=C(N)c1ccc(-c2ccc(-c3ccc(Cl)cc3Cl)s2)nc1 | 85.2% | 91.7% | 60.9% | 90.7% | -60.1% (active) | 84.2% | 29% | 33.1% | 85.4% | -27.1% (active)
CC(=O)O[C@H]1C[C@@]2(C)[C@@H](C[C@@H](O)[C@H]3[C@@]4(C)CC[C@H](N5CCCC5)[C@@H](C)[C@@H]4CC[C@@]32C)/C1=C(\CCC=C(C)C)C(=O)O | 95.7% | 94.6% | 101% | 100% | 101% | 83.7% | 91.2% | 102% | 105% | 108%
O=C(O)COc1ccc(F)cc1 | 96.8% | 105% | 99.6% | 98.7% | 113% | 102% | 93.8% | 99.6% | 102% | 116%
COc1ccc(N/N=C/c2ccc3c(c2)Sc2ccccc2N3C)cc1 | 76.8% | -68.4% (active) | 77.1% | 66.9% | 28.9% | 67.5% | 46.9% | 57.2% | 88.4% | 102%
C=C(C[n+]1ccccc1)[C@@H]1CC[C@]2(C(=O)OC)CC[C@]3(C)[C@H](CC[C@@H]4[C@@]5(C)CCC(=O)C(C)(C)[C@@H]5CC[C@]43C)[C@@H]12 | 87.9% | 90.3% | 96.3% | 103% | 98.3% | 67.4% | 55.5% | 93.3% | 101% | 56.1%
O=C(Oc1ccccc1)c1cc(O)c(O)c(O)c1 | 72.3% | 89.8% | 54.8% | 54.9% | 28% | 79.6% | 53.3% | 68.9% | 55% | 99.2%
CC(=O)Oc1ccccc1C(=O)N(Cc1ccc2c(Cl)cc(Cl)c(O)c2n1)c1ccccc1 | 50.3% | 66.4% | 54.9% | 36.6% | 29.7% | 61.6% | 72.2% | 29.2% | 59.1% | 93.7%
C=CCn1c(SCC(=O)Nc2ccc(C(=O)/C=C/c3ccc(Cl)cc3)cc2)nnc1-c1ccccc1 | 95% | 94.7% | 96.7% | 97% | 106% | 93.2% | 82.2% | 93.2% | 81.8% | 105%
COc1cc(C(=O)n2nc(NCCCc3ccccc3)c3cc(N)ccc32)cc(OC)c1OC | 92.8% | 89.7% | 106% | 93.5% | 102% | 88.9% | 74.6% | 93.3% | 96.1% | 113%
Cc1nn(C)c2ncnc(Nc3ccccc3Br)c12 | 101% | 96.3% | 106% | 101% | 106% | 104% | 98.7% | 99.3% | 97.8% | 119%
O=C(Nc1ncc(Cc2ccccc2Cl)s1)c1ccc2c(c1)OCCO2 | 40.8% | 30.1% | 48.9% | 28.3% | 5.42% (active) | 56.3% | 1.6% (active) | 20.8% | 41.2% | -3.85% (active)
COc1ccc(-c2cc(-c3ccc(Nc4nc(Nc5ccc(Cl)cc5)nc(Nc5ccc(Cl)cc5)n4)cc3)no2)cc1 | 66.5% | 110% | 79.5% | 100% | 74.8% | -28.6% (active) | 84.5% | 62.5% | 80.6% | 79.5%
O=C(/C=C/c1ccco1)Nc1ncc(Cc2ccc(F)cc2)s1 | 23.4% | 51.8% | 47.2% | 25.8% | 6.54% (active) | 90.5% | -2.92% (active) | 23.9% | 38.4% | 4.77% (active)
Nc1nc(N)c2c(n1)NC(c1cccc(Nc3ccnc4cc(C(F)(F)F)ccc34)c1)CC(c1ccc(Cl)cc1)=N2 (stereo not given) | 64.7% | 82.7% | 89.3% | 52% | 20.4% | 34.5% | 32.6% | 40.8% | 68.9% | 29.5%
CN(C)C(=S)NN=C(c1ccccn1)c1ccccn1 | 38.5% | 24.6% | 11.5% | 26% | 0.166% (active) | 64.7% | 13.7% | 12.9% | 14.6% | 38%
Cc1ccc2c(n1)C[C@H](C(C)(C)O)CC[C@H]2C | 103% | 100% | 98.5% | 101% | 108% | 97.7% | 94.3% | 94.4% | 97.9% | 111%
CC(C)=CCC[C@](C)(O)C1CC[C@]2(C)[C@@H]1CC[C@@H]1[C@@]3(C)CC/C(=N\OCCC#N)C(C)(C)[C@@H]3CC[C@]12C (stereo not given in full) | 72.5% | 68% | 98.8% | 89.5% | 79.6% | 105% | 68.7% | 76.2% | 86.2% | 83.9%
CN1CCN(Cc2ccc(NC(=O)c3cncc(C#Cc4cnc(N)c5ncccc45)c3)cc2Cl)CC1 | 57.3% | 56.5% | 116% | 89.8% | 3.07% (active) | 75.6% | 85.2% | 74.7% | -78.2% (active) | 70.3%
CN1CCN(Cc2ccc(NC(=O)c3cncc(C#Cc4c(N)ncc5ccccc45)c3)cc2C(F)(F)F)CC1 | -59.1% (active) | -11.8% (active) | -37% (active) | -83.7% (active) | -71.5% (active) | -59.2% (active) | -83.9% (active) | -87.7% (active) | -80.8% (active) | -90.4% (active)
